The values that follow come from PubChem BioAssay (NCI).

The panel holds about 83,000 compounds, 20% with a hit somewhere; the sample as a whole holds those more often.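 Activity criterion: percent growth below 10, measured after cells in 96-well plates were exposed to a single compound concentration for 48 hours.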 A number with no mark means an inactive call. Calls of active or inactive are those of the source.

What all share (experiment): NCI-60 one-dose screen, 48 h (100 = growth as untreated, 0 = no growth, -100 = all killed)
What all share (settings): 10 µM unless noted

Assay [1] relates to HCT-15 colon.
Assay [2] deals with SNB-75 CNS.
The subject of assay [3] is SNB-19 CNS.
The subject of assay [4] is U251 CNS.
Assay [5] has as its system PC-3 prostate.
In assay [6] the test system is SK-MEL-5 melanoma.
In assay [7] the test system is UACC-62 melanoma.
In assay [8] the test system is LOX IMVI melanoma.
Assay [9] relates to SK-MEL-28 melanoma.
The subject of assay [10] is SK-MEL-2 melanoma.
In assay [11] the test system is EKVX NSCLC.
For assay [12], the system named is SN12C renal.
Assay [13] has as its system UO-31 renal.
In assay [14] the test system is TK-10 renal.
Assay [15] relates to ACHN renal.
Assay [16] deals with CAKI-1 renal.
The test system of assay [17] is CCRF-CEM leukemia.
For assay [18], the system named is MOLT-4 leukemia.
The subject of assay [19] is A498 renal.

On to `Clc1cccc(/C=N/Nc2nc(N/N=C/c3cccc(Cl)c3Cl)nc(N3CCCCC3)n2)c1Cl`, for which the growth was 65.5% in [1]; 104% in assay [2]; 95.4% in assay [3]; 52.9% in [4]; 70.1% in [5]; 94.2% in [6]. For the same molecule, the growth in [7] is 89.8%; in [8] it was 68.3%; in [9], 97.7%; in assay [10] it was 114%; in assay [11], 89%; in assay [12], 80.7%. The growth in assay [13] was 93.2%; in assay [14], 91.2%; in assay [15], 83.7%; in assay [16], 84.1%; in assay [17], 71.3%; in [18], 84.3%.
Regarding `COc1cc(OC)cc(C(=O)Nc2cccc(C#Cc3cccc4[nH]nc(N)c34)c2)c1`, the growth in assay [1] was 31.1%; in assay [2], -18.6% (active); in [3], 57.2%; in assay [4], 22.5%; in [5], 31.9%; in assay [6], -32.6% (active). For the same molecule, the growth was 23.1% in assay [7]; 31.9% in assay [8]; 50.3% in assay [9]; -24.2% (active) in assay [10]; 61.1% in assay [11]; 30.4% in [12]. The growth in [13] is 32.2%; in assay [14] it was 54.3%; in assay [15], 35.4%; in [16], 24.5%; in assay [19] it was -19.2% (active); in assay [17], 13%. For the same molecule, the growth in assay [18] was 20.5%.
In the case of `C#CCNC1CCC(c2csc(C#C)n2)=C1C` (stereo not drawn), the growth in assay [1] was 96.6%; in assay [2], 113%; in assay [3] it was 90.6%; in assay [4], 4.13% (active); in assay [5], 80.8%; in assay [6] it was 90%. Further, the growth in [7] was 76.8%; in assay [8], -90.7% (active); in assay [9], 97%; in assay [10], 101%; in assay [11] it was 24.8%; in [12] it was 65.4%. Further, the growth in assay [13] is 44.7%; in [14], 130%; in assay [15] it was -88.2% (active); in assay [16] it was 58.3%; in [19], 118%; in assay [17], -9.98% (active). In addition, the growth in assay [18] is 84.7%.
Take `Cc1cc(C)c2sc(=O)n(Cc3nnc(SCCC(=O)O)o3)c2n1`: the growth was 99.6% in [1]; 103% in assay [2]; 95.4% in assay [3]; 102% in assay [4]; 92.7% in assay [5]; 95.5% in assay [7]. In addition, the growth in assay [8] is 99.2%; in assay [9], 101%; in assay [12], 97.8%; in assay [13] it was 91.8%; in assay [14] it was 103%; in assay [15], 103%. Besides, the growth is 89.5% in assay [16], 56.6% in [17] and 90.6% in assay [18].
As to `COc1cc2nc(Cl)nc(Nc3cccc(C4=Nc5c(N)nc(N)nc5NC(c5ccccc5)C4)c3)c2cc1OC` (stereo not drawn), the growth in assay [1] was 48.6%; in [2] it was 75%; in assay [3] it was 95.6%; in assay [4], 60.4%; in assay [5], 75.1%; in [6], 73.6%. Moreover, the growth in assay [8] was 68%; in assay [9], 105%; in assay [10] it was 88.8%; in assay [11] it was 96.7%; in [12], 93.4%; in [13], 94.4%. Also, the growth in assay [14] is 110%; in [15], 91.8%; in assay [16] it was 96.1%; in assay [19] it was 88.9%; in assay [17] it was 34.8%; in [18], 54.5%.
Consider `COc1ccccc1NC1=C(Cl)C(=O)c2nc(C)ccc2C1=O`, for which the growth in assay [1] is -47% (active); in assay [2] it was 105%; in assay [3], 38.9%; in assay [4] it was 62.8%; in [5] it was 27.4%; in assay [6], -93.3% (active). Besides, the growth is -45.8% (active) in assay [7]; -73% (active) in assay [8]; 14.1% in [9]; 78.8% in [10]; 28.5% in assay [11]; -49.5% (active) in assay [12]. For the same molecule, the growth in assay [13] is -65.7% (active); in assay [14] it was 148%; in assay [15] it was -99.9% (active); in assay [19] it was 71.8%; in [17] it was -4.94% (active); in [18] it was -39% (active).
With `CC(C)(C)c1ccc(C(=O)Nc2sc3c(c2C(N)=O)CC/C(=N\O)C3)cc1`, the growth is 10.4% in [1]; 44.2% in assay [2]; 26.7% in [3]; 17.9% in assay [4]; 18.7% in [5]; -29.4% (active) in assay [6]. For the same molecule, the growth in [7] is 12.7%; in assay [8] it was 3.93% (active); in assay [9], 31.4%; in assay [10], -3.77% (active); in assay [11], 25.9%; in [12], 21.5%. In addition, the growth was -33.7% (active) in assay [13]; 32% in assay [14]; 12.2% in assay [15]; 12.7% in assay [16]; 34.6% in assay [19]; 10.1% in assay [17]. In assay [18], the growth was 15%.
With `COc1ccc(NC(=O)CSc2nnc(-c3ccc4nc(-c5ccc(OC)c(OC)c5)[nH]c4c3)o2)cc1OC`, the growth in [1] is 108%; in assay [2] it was 100%; in assay [3], 113%; in [4], 112%; in [5], 102%; in assay [6] it was 88.3%. The growth was 92% in assay [7]; 98% in [8]; 97% in assay [9]; 103% in assay [10]; 107% in assay [11]; 100% in assay [12]. The growth was 73.5% in [13]; 117% in assay [14]; 94.2% in assay [15]; 94.7% in [16]; 93.3% in assay [19]; 86% in assay [17]. For the same molecule, the growth in [18] was 86.6%.
Take `O=C(CNc1nc(-c2cccc([N+](=O)[O-])c2)cs1)Nc1cccc(Cl)c1`: the growth in assay [1] is 98.4%; in [2], 101%; in assay [3], 99.5%; in assay [4] it was 106%; in assay [5] it was 98.5%; in assay [6] it was 103%. In addition, the growth in [7] was 92.7%; in assay [8] it was 115%; in [9], 104%; in [10], 107%; in assay [11] it was 89.2%; in assay [12] it was 99.4%. Besides, the growth in assay [13] is 80.5%; in assay [14], 149%; in assay [15], 101%; in assay [16], 106%; in assay [17], 103%; in assay [18] it was 101%.
